What all share (assay): NCI-60 one-dose screen, 48 h (100 = growth as untreated, 0 = no growth, -100 = all killed)
The subject of one test is HCT-15 colon. The conditions noted are these: 10 µM unless noted.
A further test concerns HT29 colon. The settings on record: 10 µM unless noted.
For the next test, the system named is SNB-19 CNS. The settings on record: 10 µM unless noted.
In the next test the test system is U251 CNS. The settings on record: 10 µM unless noted.
The subject of the next test is PC-3 prostate. The settings on record: 10 µM unless noted.
Another test relates to SK-MEL-5 melanoma. The conditions noted are these: 10 µM unless noted.
The subject of the next test is UACC-62 melanoma. The conditions noted are these: 10 µM unless noted.
The subject of the next test is LOX IMVI melanoma. The conditions noted are these: 10 µM.
The test system of another test is SK-MEL-28 melanoma. The conditions noted are these: 10 µM unless noted.
The next test deals with SK-MEL-2 melanoma. The conditions noted are these: 10 µM unless noted.
The next test relates to EKVX NSCLC. The settings on record: 10 µM unless noted.
A further test relates to SN12C renal. The settings on record: 10 µM unless noted.
A further test concerns UO-31 renal. The conditions noted are these: 10 µM unless noted.
Another test deals with TK-10 renal. The settings on record: 10 µM unless noted.
The subject of a further test is ACHN renal. The conditions noted are these: 10 µM unless noted.
The test system of the next test is CAKI-1 renal. The settings on record: 10 µM unless noted.
In the next test the test system is A498 renal. The settings on record: 10 µM unless noted.
The next test deals with CCRF-CEM leukemia. The conditions noted are these: 10 µM unless noted.
A further test relates to MOLT-4 leukemia. The conditions noted are these: 10 µM unless noted.

This is part of a sample that, as a whole, favours compounds with a hit. Of some 83,000 tested, about 20% had one in any assay.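 The endpoint reported here, percent growth, reads 100 for growth as untreated, 0 for no net growth and -100 for all cells dead.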 Unmarked numbers belong to inactive results. Activity calls are given as the source filed them. Rule for the calls: active = growth percent below 10; inactive = the rest.

As for `COc1c(F)ccc(C(=O)Nc2ccc3nc(NC(=O)C4CCCN(S(=O)(=O)c5ccc(C#N)cc5)C4)sc3c2)c1F` (centres undefined), the growth in the test on HCT-15 colon is 90.1%; in the test with HT29 colon it was 85.8%; in the test on SNB-19 CNS, 100%; in the test on U251 CNS, 89.3%; with PC-3 prostate it was 81.9%; with SK-MEL-5 melanoma, 82.5%. Besides, the growth in the test with UACC-62 melanoma is 78.7%; in the test on LOX IMVI melanoma, 95.4%; with SK-MEL-28 melanoma, 105%; in the test with SK-MEL-2 melanoma, 97.1%; in the test on EKVX NSCLC it was 96.2%; in the test with SN12C renal, 94.6%. Further, the growth was 68.8% with UO-31 renal; 112% in the test with TK-10 renal; 97.4% with ACHN renal; 90.6% in the test with CAKI-1 renal; 101% in the test with A498 renal; 92.2% in the test on CCRF-CEM leukemia. For the same compound, the growth in the test with MOLT-4 leukemia was 62.4%.
`Cc1ccc([C@H]2C(C(=O)c3ccc(Cl)cc3)C3(N[C@@H]2c2ccccc2)C(=O)Nc2ccc(Br)cc23)cc1` (some centres undefined): the growth was 50.8% in the test on HCT-15 colon; 7.2% (active) with HT29 colon; 66.5% in the test with SNB-19 CNS; 47.9% in the test with U251 CNS; 16.7% in the test with PC-3 prostate; 88% in the test with SK-MEL-5 melanoma. For the same compound, the growth with UACC-62 melanoma was 45.9%; in the test with LOX IMVI melanoma, 35.9%; in the test on SK-MEL-28 melanoma, 77.9%; in the test with SK-MEL-2 melanoma, 60.2%; in the test with EKVX NSCLC it was 65.3%; in the test on SN12C renal, 4.02% (active). Further, the growth was 38.6% in the test with UO-31 renal; 91.6% in the test on TK-10 renal; 47% in the test on ACHN renal; 44% with CAKI-1 renal; 101% with A498 renal; 8.72% (active) in the test on MOLT-4 leukemia.
With `C=C1CCC2C3(C)COC(c4ccccc4)OC3CCC2(C)C1CC(NCc1ccccc1)C1=CCOC1=O` (centres undefined), the growth was 87.1% with HCT-15 colon; 73.5% in the test with HT29 colon; 73.6% in the test on SNB-19 CNS; 77.3% with U251 CNS; 31.6% with PC-3 prostate; 69.9% in the test with SK-MEL-5 melanoma. For the same compound, the growth in the test on UACC-62 melanoma is 70.1%; in the test with LOX IMVI melanoma it was 74.3%; in the test on SK-MEL-28 melanoma, 94.2%; with SK-MEL-2 melanoma, 101%; with EKVX NSCLC, 73.8%; in the test on UO-31 renal, 56.7%. The growth is 76% with TK-10 renal; 86.4% in the test with ACHN renal; 58.1% in the test on CAKI-1 renal; 76.6% in the test on A498 renal; 101% in the test with CCRF-CEM leukemia; 61.1% in the test with MOLT-4 leukemia.
With `CC1=C(C#N)C2=NNCC(c3ccccc3)=NN2C(c2ccccc2)=C1`, the growth is 104% with HCT-15 colon; 114% with HT29 colon; 97.3% in the test with SNB-19 CNS; 96.2% with U251 CNS; 106% with PC-3 prostate; 106% in the test with SK-MEL-5 melanoma. Further, the growth in the test with UACC-62 melanoma was 96%; in the test with LOX IMVI melanoma, 109%; in the test on SK-MEL-28 melanoma, 109%; in the test on SK-MEL-2 melanoma it was 113%; in the test on EKVX NSCLC, 99.7%; in the test on UO-31 renal, 91.2%. The growth was 103% in the test on TK-10 renal; 110% with ACHN renal; 99.8% in the test on CAKI-1 renal; 132% in the test with A498 renal; 114% in the test on MOLT-4 leukemia.
For `CC12CC[C@@H]3[C@]4(C)COC(c5c(F)cccc5F)O[C@@H]4CC[C@@]3(C)[C@@H]1CC(C1=CCOC1=O)O2` (some centres undefined), the growth was 80.4% with HCT-15 colon; 76.5% in the test on HT29 colon; 63.2% in the test on SNB-19 CNS; 56.4% with PC-3 prostate; 47.4% with SK-MEL-5 melanoma; 50.4% in the test on UACC-62 melanoma. Further, the growth in the test with LOX IMVI melanoma is 73.1%; in the test with SK-MEL-28 melanoma, 88.8%; in the test with SK-MEL-2 melanoma, 81.2%; with EKVX NSCLC it was 70.3%; with SN12C renal, 66.6%; with UO-31 renal, 76.4%. In addition, the growth is 93.5% with TK-10 renal; 35% in the test with ACHN renal; 87.2% with CAKI-1 renal; 106% with A498 renal; 74.8% in the test on CCRF-CEM leukemia; 52.6% in the test with MOLT-4 leukemia.
On to `CC12CC[C@@H]3[C@]4(C)COC(c5cn[nH]c5-c5ccc(Cl)cc5)O[C@@H]4CC[C@@]3(C)[C@@H]1CC(C1=CCOC1=O)O2` (some centres undefined), for which the growth with HCT-15 colon was 36.2%; in the test with HT29 colon, 22%; in the test with SNB-19 CNS, 54.5%; in the test on U251 CNS, 50%; with PC-3 prostate, 19.4%; with SK-MEL-5 melanoma, 16.5%. For the same compound, the growth was 33.4% with UACC-62 melanoma; 46.2% in the test on LOX IMVI melanoma; 39.2% in the test on SK-MEL-28 melanoma; 29.7% in the test with SK-MEL-2 melanoma; 48.5% in the test with SN12C renal; 21% in the test with UO-31 renal. Besides, the growth in the test on TK-10 renal was 35.3%; with ACHN renal, 33.8%; with CAKI-1 renal, 49.8%; in the test with A498 renal, 85.6%; in the test with CCRF-CEM leukemia, 32.8%; in the test with MOLT-4 leukemia, -16.8% (active).
With `CN(C)CCOc1ccc(C(=O)C2[C@H](c3ccc(Cl)cc3)[C@@H](c3ccccc3)NC23C(=O)Nc2ccccc23)cc1` (some centres undefined), the growth is 12% in the test on HCT-15 colon; -69.3% (active) in the test on HT29 colon; 83.8% with SNB-19 CNS; 11.9% in the test on U251 CNS; 41.9% in the test on PC-3 prostate; 83.7% in the test on SK-MEL-5 melanoma. In addition, the growth is 78.8% with UACC-62 melanoma; -94.3% (active) in the test with LOX IMVI melanoma; 94.6% with SK-MEL-28 melanoma; 112% with SK-MEL-2 melanoma; 77.2% with EKVX NSCLC; 69.1% with SN12C renal. The growth in the test with UO-31 renal was 59%; with ACHN renal, 88.3%; with CAKI-1 renal, 58%; in the test on A498 renal, 112%; in the test on CCRF-CEM leukemia, 86.3%; with MOLT-4 leukemia, -32.8% (active).
Take `O=C(N1c2ccccc2Sc2ccccc21)n1ccc2cccnc21`: the growth is 40.2% in the test with HCT-15 colon; 60.7% in the test on HT29 colon; 74.3% in the test with SNB-19 CNS; 51.3% with U251 CNS; 39.8% with PC-3 prostate; 45.9% in the test on SK-MEL-5 melanoma. Also, the growth was 47.5% in the test with UACC-62 melanoma; 44.8% in the test with LOX IMVI melanoma; 76.9% in the test on SK-MEL-28 melanoma; 73.6% with SK-MEL-2 melanoma; 79.3% in the test with EKVX NSCLC; 81.1% in the test with SN12C renal. Moreover, the growth is 55.6% with UO-31 renal; 90.7% in the test on TK-10 renal; 88.2% in the test with ACHN renal; 53.6% with CAKI-1 renal; 109% in the test on A498 renal; 38.3% in the test on MOLT-4 leukemia.

(Values after PubChem BioAssay (NCI).)
